Measurements reported in PubChem BioAssay AID2783 (National Center for Advancing Translational Sciences (NCATS), 2010).
Records with an inconclusive call do not appear. Activity calls are given as the source filed them. Calls follow the shape of the dose curve; as a rule, active = well fitted inhibition curve with a large enough effect in the polarisation, with a control signal flat (not every such curve was filed as active); inconclusive = small, poorly fitted or top-dose-only effect, or effect the other way, or a change in a side signal; inactive = no such curve, though single readings can be large or run the other way; the % refers to the polarisation.

What follows are compounds tested against Menin (Homo sapiens) (UniProt O00255) (assay: Confirmation of Inhibitors Targeting the Menin-MLL Interaction in MLL Related Leukemias: Competition With Fluorescein Labeled MLL-derived Peptide). Details: Fluorescence polarization, fluorescein-MLL peptide displacement from menin; series mostly up to 100 µM.
Menin (Homo sapiens), sequence (O00255 whole entry, looked up): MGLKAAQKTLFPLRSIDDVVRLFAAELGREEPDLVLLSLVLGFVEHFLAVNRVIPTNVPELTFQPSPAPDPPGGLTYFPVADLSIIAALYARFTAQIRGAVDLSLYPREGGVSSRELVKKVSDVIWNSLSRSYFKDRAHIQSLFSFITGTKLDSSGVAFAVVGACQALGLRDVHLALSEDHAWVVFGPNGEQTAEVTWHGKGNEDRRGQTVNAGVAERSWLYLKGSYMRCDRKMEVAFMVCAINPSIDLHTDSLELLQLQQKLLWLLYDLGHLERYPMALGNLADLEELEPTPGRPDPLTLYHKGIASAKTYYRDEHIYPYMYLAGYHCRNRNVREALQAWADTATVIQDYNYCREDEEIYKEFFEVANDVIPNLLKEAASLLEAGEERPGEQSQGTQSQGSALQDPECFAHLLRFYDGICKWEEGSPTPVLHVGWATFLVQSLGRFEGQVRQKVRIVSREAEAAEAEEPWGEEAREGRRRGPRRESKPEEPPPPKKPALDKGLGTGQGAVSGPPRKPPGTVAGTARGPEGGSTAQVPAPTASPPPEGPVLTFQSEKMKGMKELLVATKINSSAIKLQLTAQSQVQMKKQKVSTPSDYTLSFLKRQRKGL

outcome, inactive:
Cc1ccc(NC(=O)CN2C(=O)S/C(=C\c3ccc(C(=O)O)cc3)C2=O)cc1
COc1cccc(OC)c1NC(=O)CN1CCN(C)CC1
Cc1nc(N2CCN(C)CC2)c2c3c(sc2n1)CCCC3
O=C(NC(=S)Nc1ccccc1)c1cc(-c2ccccc2)nc2ccccc12
CCOC(=O)Cn1cnc2scc(-c3ccc(C)c(C)c3)c2c1=O
CC(=O)c1ccc2c(c1)N(CCCN1CCC(CCO)CC1)c1ccccc1S2
COc1ccccc1NS(=O)(=O)c1cc(NC(=O)Nc2cccc(C)c2)ccc1N1CCCCC1
COC(=O)Cc1c(C)nc2nc(-c3ccc(OC)cc3)[nH]n2c1=O
COC(=O)COc1ccc(C(C2C(=O)CC(C)(C)CC2=O)C2C(=O)CC(C)(C)CC2=O)cc1
O=[N+]([O-])c1ccc(S(=O)(=O)c2ccccc2)nc1
Cc1ccc(-c2csc(NC(=O)c3ccc(S(=O)(=O)N4CCc5ccccc54)cc3)n2)cc1
CC(=O)N1CCCc2cc(S(=O)(=O)N3CCCC(C(=O)N4CCN(c5ccccc5)CC4)C3)ccc21 (stereo not drawn)
COc1cnc(-c2ccccn2)nc1N(C)c1ccccc1
CCCC(=O)Nc1cccc(NC(=O)c2ccc([N+](=O)[O-])cc2Cl)c1
COC(=O)c1cc(CNC(=O)CCCSc2ccccc2)ccc1OC
CC(=O)Nc1ccc(-c2cc(-c3ccc(NC(C)=O)cc3)nc(-c3ccc(NC(C)=O)cc3)n2)cc1
COC(CSc1nc(N)c2c3c(sc2n1)CN(C)CC3)OC
COC(=O)c1ccccc1NC1=C/C(=N\S(=O)(=O)c2ccc(C(=O)O)cc2)c2ccccc2C1=O
O=C(CCN1CCN(c2ccc([N+](=O)[O-])cc2)CC1)c1ccc(Cl)cc1
c1ccc2c(c1)nc(N1CCOCC1)c1c3ccccc3[nH]c21
CC(C)Cc1cc(C(=O)NCCCN2CCOCC2)no1
CCOc1ccccc1N(CC(=O)Nc1ccccc1C(=O)N1CCCC1)S(C)(=O)=O
Cc1[nH]nc(-c2ccc(OCc3cnn(-c4ccccc4)c3)c(C)c2O)c1Oc1ccccc1
CC(=O)N1c2ccccc2C2(O)N=C(C)SC12 (stereo not drawn)
CCOC(=O)N1CCN(Cc2nnc(-c3ccccc3C)o2)CC1
CCn1ncc(C(=O)Nc2cc(C)on2)c1C
O=C(Nc1ccc2ccccc2c1)c1cn(-c2ccccc2)nc1-c1cccs1
O=C(/C=C/c1ccccc1)NC(NC(=S)Nc1cc(Cl)ccc1Cl)C(Cl)(Cl)Cl (stereo not drawn)
CN(C)c1ccc(N=Nc2ccc(C(=O)O)cc2)cc1
O=C(CSc1nnc(-c2c[nH]c3ccccc23)o1)c1ccc(-c2ccccc2)cc1
Cc1ccc(C(=O)Sc2cccccc2=O)cc1
C=C(C)CNC(=S)Nc1cccc2cnccc12
COc1cc(OC)cc(C(=O)N/N=C/c2ccc(OC)c(COc3ccc4ccccc4c3)c2)c1
